Source: PubChem (National Center for Advancing Translational Sciences (NCATS))
In the library only some 2.4% were active in any assay of this set; here they are far more common.
D2 PAM-1: positively modulates the human D2 dopamine receptor allosterically; P14416; potentiation, % at 10 µM; HEK293 T-REx D2, calcium flux, EC20 dopamine potentiation; hit rate 0.34% among 340,000;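 active means potentiation over 3 SD above the plate norm, cut at about 30% in these data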; further: 0% is about no effect
Target sequence (P14416 whole entry, looked up): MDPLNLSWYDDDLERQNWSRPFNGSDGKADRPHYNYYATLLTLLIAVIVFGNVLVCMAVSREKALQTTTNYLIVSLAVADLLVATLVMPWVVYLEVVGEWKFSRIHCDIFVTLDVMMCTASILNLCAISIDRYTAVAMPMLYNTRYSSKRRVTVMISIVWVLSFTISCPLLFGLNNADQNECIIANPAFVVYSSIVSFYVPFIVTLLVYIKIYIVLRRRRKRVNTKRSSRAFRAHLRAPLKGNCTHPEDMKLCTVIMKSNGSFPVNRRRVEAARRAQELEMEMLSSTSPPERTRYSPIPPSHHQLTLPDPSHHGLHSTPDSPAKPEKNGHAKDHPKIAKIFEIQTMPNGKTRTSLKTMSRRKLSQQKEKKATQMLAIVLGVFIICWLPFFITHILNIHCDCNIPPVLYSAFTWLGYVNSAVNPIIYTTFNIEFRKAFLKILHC
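Using a no-wash calcium dye in inducible, force-coupled HEK293 Trex cells expressing D2, we tracked fluorescence each second for 180 s after compound, then for 180 s after EC20 dopamine to detect augmented signalling.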
D2 ag-1: human D2 receptor agonism in beta-arrestin assay. activation, % (test concentration not listed). DiscoveRx PathHunter D2 beta-arrestin, luminescence, 90 min; 100% = 57 uM dopamine signal. AID 624465. hit rate 0.084% among 360,000; in the data active means activation above about 40%; inconclusive means between about 15% and that limit
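Agonist mode: compounds alone added to overnight-plated D2 PathHunter cells for 90 min at 37 C, with 57 uM final dopamine (EC100) defining full response. Beta-arrestin recruitment detected by chemiluminescent reagent, read after 1 h at ambient temperature.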
D2 ag-2: activates the human D2 dopamine receptor. HEK293 T-REx D2 cells, calcium flux agonist mode. activation, % at 2 µM. hit rate 0.53% among 340,000. AID 485358;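 active means activation over 3 SD above normal in the single-dose calcium agonist read, cut at about 30% in these data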; further: 0% is about no effect
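Calcium-flux readout, 1 cycle/sec over 180 s following compound pin transfer, in inducible HEK293 Trex D2 cells (force-coupled); dopamine controls included. Positive calcium responses during this window marked compounds as potential agonists.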
D2 PAM-2: human D2 receptor positive allosteric modulation; DiscoveRx D2 beta-arrestin cells, luminescence, 90 min; 100% = 57 uM dopamine signal; potentiation, % (concentration not given with the values); AID 624464; P14416; hit rate 0.23% among 360,000; in the data active means potentiation above about 50%; inconclusive means mostly about 30% to 49%
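PathHunter beta-arrestin assay in DiscoveRx D2 cells. Compounds were added with an EC20 of dopamine (50 nM final) for 90 min at 37 deg C. Luminescence was read 1 h after detection reagent, with 57 uM dopamine as the EC100 control.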
D2 antag: antagonizes the human D2 dopamine receptor | inhibition, % at 10 µM | P14416 | hit rate 2% among 340,000 | AID 485344 | HEK293 TREx D2 cells, calcium flux, dopamine EC80; in the data active means inhibition above about 30%; inactive means below that, where a call was filed; further: 0% is about no effect
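Antagonism is scored as inhibition of an EC80 dopamine-evoked calcium signal in a force-coupled, tetracycline-inducible HEK293 T-REx D2 line, with compound present 180 s before agonist.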
An asterisk follows results filed as active; u = inconclusive; x = no result shown.

SMILES	D2 PAM-1	D2 ag-1	D2 ag-2	D2 PAM-2	D2 antag
CCOC(=O)CSc1nnc(Cc2ccccc2)n1-c1cccc(Cl)c1	31.9*	-5.2	0.9	0.4	-3.4
CC(=O)Nc1ccc(C2=NNC(=Nc3cccc(S(=O)(=O)N(C)C)c3)SC2)cc1	5.8	6.9	-1.0	-0.2	5.5
COc1c(Br)cc(Br)cc1/C=N/NC(=O)c1cccnc1	-17.2	-1.1	-0.9	-1.3	90.1*
C/C(CC(=O)N1CCN(C=O)CC1)=N\NC(=O)c1ccc([N+](=O)[O-])cc1	3.4	5.9	0.3	-2.0	2.8
COc1ccc(C)cc1NC(=O)NCCC1=CCCCC1	-30.1	-3.1	-0.6	-21.5	85.8*
Cc1ccc(S(=O)(=O)N(C)C)cc1NC(=S)N(CCC#N)Cc1cccnc1	-13.1	-4.6	-0.1	-15.8	43.5*
COc1cc(CC(NC(C)=O)C(=O)NC2CCN(C(=O)C3CC3)CC2)cc(OC)c1 (configuration not stated)	6.7	-5.2	0.1	-11.0	32.5*
COc1ccc(NC(=O)c2cc3ccccc3o2)c(OC)c1	-10.7	x	x	x	x
COc1ccc(OC)c(S(=O)(=O)NCc2cccn2Cc2cccc(C)c2)c1	2.6	x	1.2	x	x
COc1ccc(CC(=O)Oc2ccc(C)cc2Br)cc1OC	13.8	-0.4	-0.5	-5.3	0.4
O=c1oc2ccccc2n1CCn1c2ccccc2c2nc3ccccc3nc21	76.0*	-2.5	1.1	-7.5	4.3
CCCCn1c(N)c(N(CCC(C)C)C(=O)c2cccc(S(=O)(=O)N3CCN(C)CC3)c2)c(=O)[nH]c1=O	-4.9	-5.1	0.1	-15.4	34.0*
Cc1ccc(OCC(=O)N(Cc2ccco2)Cc2ccc(C)o2)cc1	-7.7	x	-1.1	x	x
CN(C)S(=O)(=O)c1ccc(C(=O)Nc2c(C(=O)Nc3ccc(F)cc3)oc3ccccc23)cc1	4.9	x	3.6	x	x
CC1CN(C)C(C)CC1OC(=O)C(c1ccccc1)c1ccccc1 (configuration not stated)	x	-5.0	x	-16.8	x
CCc1ccc(N(C(=O)CCC(=O)Nc2cc(C)on2)C(C(=O)NC2CCCC2)c2ccco2)cc1 (configuration not stated)	10.6	-5.2	-0.9	-15.7	33.5*
CCOC(=O)c1c(C)[nH]c(C)c1S(=O)(=O)N1CCCC(C(=O)N2CCN(c3ccccc3)CC2)C1 (configuration not stated)	-3.0	x	0.8	x	x
O=C(Nc1ccc(NC(=O)C2CC2)nc1)c1cccnc1	2.4	-0.3	1.1	-15.5	38.0*
CCOc1ccc(N2C(=O)CN=C2Nc2ccccc2Cl)cc1	-7.4	-2.1	0.4	-12.8	-4.5
C[C@H](NC(=O)OCc1ccccc1)c1nnc([C@H](C)NC(=O)OCc2ccccc2)o1	9.2	6.0	-0.2	-8.4	38.3*
Cc1ccc(N(Cc2cc3ccccc3[nH]c2=O)C(=O)c2cccc(Cl)c2)cc1	-5.6	x	x	x	x
COc1ccc(OC)c(N)c1	-9.1	1.8	-1.0	60.9*	-20.9
O=C1Nc2cc(C(=O)N3CCOCC3)ccc2S/C1=C\c1ccccc1	13.3	-4.2	0.8	-10.3	47.4*
CCCC(=O)Nc1cc(C)c2c(=O)oc3ccccc3c2n1	14.9	-6.0	-0.5	1.4	-18.7
CCn1c2ccccc2c2cc(NC(=O)c3cccc([N+](=O)[O-])c3)ccc21	-12.5	0.7	0.9	-1.9	42.0*
SMILES	D2 PAM-1	D2 ag-1	D2 ag-2	D2 PAM-2	D2 antag
CCOc1ccc(/C(O)=C2\C(=O)C(=O)N(CCN(C)C)C2c2cccc(OC)c2OC)cc1Cl (configuration not stated)	-3.6	-2.3	0.7	-34.9	-5.6
COc1cccc(C2CC(c3ccc(Cl)cc3)n3nc(N)nc3N2)c1 (configuration not stated)	4.2	-3.1	0.0	-2.8	56.6*
CCC(=O)Nc1cc2c3c(c1)CCN3C(=O)CC2	6.4	-4.5	1.0	-7.2	32.9*
CCc1nc2ccc(C(=O)NCCc3ccc(OC)c(OC)c3)cc2nc1CC	2.6	3.5	-0.4	8.2	-0.6
Cc1ccc(C(=O)Nc2ccc3c(c2)OCO3)cc1NC(=O)c1ccco1	-2.7	-19.2	1.0	4.0	47.7*
COc1ccc(-c2nc3cc(NC(=O)Cc4ccc(Cl)cc4)ccc3o2)cc1OC	13.4	x	0.2	x	x
COc1ccc(OC)c(N(CCN2C(=O)c3ccccc3C2=O)C(=O)CCl)c1	x	-2.3	x	-2.2	x
CC(OC(=O)c1cccs1)C(=O)NCc1cccs1 (configuration not stated)	2.3	1.9	-0.3	1.1	-7.5
Cc1ccc(NC(=O)CCC(=O)N/N=C/c2ccc(O)cc2)cc1	-13.9	-4.2	0.4	-20.8	-24.6
CC(CN1CCN(Cc2ccccc2)CC1)c1ccccc1 (configuration not stated)	1.3	-3.8	0.1	-64.0	0.0
Cc1ccc(CSCC(=O)Nc2cc(S(=O)(=O)N3CCOCC3)ccc2OC(C)C)cc1	4.3	1.5	0.0	3.2	-3.6
O=C(NCc1ccccc1)C1CCCN(C(=O)NCc2ccccc2)C1 (configuration not stated)	-1.6	4.1	-0.2	1.6	5.0
COc1ccc(-c2nn(-c3ccccc3C)cc2CNCc2cccnc2)cc1F	-25.0	-2.1	-1.9	-8.1	39.4*
CS(=O)(=O)c1ccc2nc(NC(=O)CN3CCN(Cc4ccccc4)CC3)sc2c1	-2.6	-1.1	0.4	-15.0	44.5*
Cc1ccccc1NS(=O)(=O)c1ccc(Br)s1	14.8	x	-1.0	x	x
CSCCC(NC(=O)c1ccco1)C(=O)N1CCCC(C(F)(F)F)C1 (configuration not stated)	-0.3	-5.5	-1.4	-5.3	31.5*
CCOc1ccccc1NC(=O)Nc1cc(S(=O)(=O)N(C)C)ccc1C	x	-4.3	x	-21.6	x
COc1cc(C(=O)NCC(=O)N/N=C/c2ccc(-c3ccc([N+](=O)[O-])cc3)o2)cc(OC)c1OC	-4.3	4.8	-0.6	3.8	-16.4
CC1=CS(=O)(=O)CC1Sc1nc2ccccc2[nH]1 (configuration not stated)	-7.3	-0.6	0.2	4.1	37.7*
O=C(NC1CCN(Cc2ccccc2)CC1)c1cncc(Br)c1	-37.1	-2.0	-0.3	-28.9	84.6*
CCC(CO)Oc1cc(NC(=O)Cc2ccccc2F)c2ncn(C(C)C)c2c1 (configuration not stated)	x	0.2	x	1.4	x
CCN(CC)CCNCC(O)(c1ccc(Cl)cc1)c1ccc(Cl)cc1	-24.9	-1.4	x	-15.9	x
CCN1CCc2nc(SCC(=O)Nc3ccc(OC)cc3)c(C#N)cc2C1	-23.3	-2.3	0.2	-19.9	35.7*
Cc1ccc(S(=O)(=O)NCCC(=O)NCc2cccnc2)cc1	x	6.3	x	3.7	x
COc1ccc2c(C)cc(SCc3c(C)noc3C)nc2c1	-5.3	1.0	1.0	-1.5	30.6*
COC(=O)c1scc(-c2ccc(C)cc2)c1S(=O)(=O)Nc1cc(OC)c(OC)c(OC)c1	-5.6	x	-0.6	x	x
Cc1cc(C)c(S(=O)(=O)N2CCN(c3ccc([N+](=O)[O-])c(NCc4ccco4)c3)CC2)c(C)c1	0.4	-0.4	-0.8	-14.3	-2.3
O=C(Nc1ccc2c(c1)OCO2)c1cc(C2CCCCN2C(=O)OCCF)on1 (configuration not stated)	x	-2.6	x	-3.7	x
Cn1c(=O)c2c(ncn2CC(=O)N2CCN(c3ccc([N+](=O)[O-])cc3)CC2)n(C)c1=O	-1.5	0.0	-0.1	-2.1	-3.7
